Assay outcomes as filed in PubChem BioAssay.
tim23-1 inh: growth inhibitors of tim23-1 mutant yeast. S. cerevisiae tim23-1 growth, BacTiter-Glo luminescence, 24 h. inhibition, % at 20 µM. 330,000 tested, 1.3% active. AID 463212;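 active = growth inhibition of the mutant yeast at or above 50%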;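 note: temperature-sensitive mutant grown at 25 °C; plate controls were DMSO-treated mutant yeast for no effect and medium wells lacking yeast for full effect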
tim10-1 inh: tim10-1 yeast growth inhibition; S. cerevisiae tim10-1 ts strain growth, BacTiter-Glo, 24 h; inhibition, % at 20 µM; 330,000 tested, 2.2% active;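 active = inhibition of at least 40%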;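 note: mutant grown at 25 °C; 0% = DMSO wells with yeast and 100% = wells holding no yeast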
V-ATPase pHluor: regulators of yeast V-ATPase proton transport. response, % at 10 µM. 350,000 tested, 0.37% active. S. cerevisiae, pHLuorin cytosolic pH fluorescence; in the data active = response mostly above about 7.3%, no sharp cut-off; inactive = mostly below about 5.4%; note: actives read high
TIM10 inh: growth inhibitors of TIM10 yeast strain; inhibition, % at 10 µM; 330,000 tested, 1.4% active; S. cerevisiae TIM10 strain growth, BacTiter-Glo luminescence, 24 h;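 active = inhibition of 40% or more at the single tested concentration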;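 note: wild-type TIM10 isogenic control strain grown at permissive 25 °C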
PfHsp90 yeast 2: growth inhibition of yeast expressing Plasmodium Hsp90; 310,000 tested, 0.32% active; AID 504621; inhibition, % at 9.4 µM; S. cerevisiae expressing PfHsp90, BacTiter-Glo ATP, 48 h; yeast lacking PDR1 and PDR3 efflux regulators;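 active = every replicate shows inhibition above about 80%, whatever the replicate mean, limit read from the data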;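 note: 0% = DMSO neutral controls and 100% = 20 µM radicicol positive controls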
tim10-1 conf: confirmation of tim10-1 mutant yeast growth inhibitors | shares compounds with tim10-1 inh | S. cerevisiae tim10-1 ts strain growth, BacTiter-Glo, 24 h | inhibition, % at 20 µM | 7,400 tested, 56% active | AID 463213;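 active = inhibition of yeast growth at or above a set limit in either of two repeat tests at 20 µM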;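 note: tim10-1 mutant grown at permissive 25 °C to find synthetic lethal compounds; 0% = DMSO yeast wells and 100% = medium wells without yeast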
tim10 confirm: TIM10 yeast growth inhibition, confirmed | shares compounds with TIM10 inh | S. cerevisiae tim10 strain growth, BacTiter-Glo luminescence, 24 h | 4,600 tested, 63% active | inhibition, % at 10 µM;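 active = inhibition of yeast growth at or above a set limit in either of two replicates at 10 µM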;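 note: this counterscreen used the strain with wild-type TIM10; 0% = yeast with DMSO and 100% = medium wells lacking yeast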
An asterisk follows results filed as active; · = no result given. Only some compounds are listed: those with a hit (about 3.7% of all), similar ones and a draw of the others.

SMILES	tim23-1 inh	tim10-1 inh	V-ATPase pHluor	TIM10 inh	PfHsp90 yeast 2	tim10-1 conf	tim10 confirm
CCc1ccc(S(=O)(=O)/N=C2\C=C(Nc3ccc(O)cc3)C(=O)c3ccccc32)cc1	43	64*	-1	61*	-18	70*	93*
Cc1noc(C)c1S(=O)(=O)N(C)C[C@@H]1OCc2cnnn2CCCC(=O)N([C@H](C)CO)C[C@@H]1C	·	·	-3	·	·	·	·
NC(=O)C1CCN(CC(=O)Nc2ccc3c(c2)OCCO3)CC1	7	5	1	8	1	·	·
CN(CCCC(=O)O)c1ccc(N=Nc2ccc([N+](=O)[O-])cc2)cc1	48	54*	2	27	10	45*	·
COC(=O)[C@]1(Cc2ccccc2)N[C@H](CN(C)C(C)=O)[C@@H]2C(=O)N(Cc3ccccc3)C(=O)[C@@H]21	5	23	-1	-5	-13	·	·
CCOC(=O)c1cnc(-n2nc(C)cc2C)nc1NCCO	-12	13	2	10	·	·	·
C/C(=N\NC(=O)c1ccccn1)c1ccc(Cl)cc1	9	-9	3	1	·	·	·
CCc1cc(-c2n[nH]c(=S)n2CC)cs1	34	14	-2	7	0	·	·
O=c1c2c(nc(NCCO)n1CC1CCCCC1)-c1ccccc1CC21CCCC1	43	55*	1	52*	4	37*	-35
O=S(=O)(Nc1ccc(N=Nc2ccccc2)cc1)c1ccccc1	41	55*	-1	42*	-35	51*	-3
CCc1ccc(NC2=CC(=O)CC(c3ccco3)C2)cc1 (configuration not stated)	37	42*	2	41*	8	26	16
Cc1ccc(Oc2nnc(-c3ccccc3)c3ccccc23)cc1	41	51*	-2	41*	11	41*	50*
Cn1c(=O)c2nc(-c3ccccc3)oc2c2ccccc21	49	55*	-1	59*	·	48*	68*
FC(F)(F)c1nnc(-c2ccccc2)nc1N1CCCC1	21	15	4	21	-14	·	·
CCOc1cc(/C=C2\C(=O)ON=C2c2ccccc2)ccc1OC	20	24	-2	-4	-2	·	·
COc1ccc(-c2cc(-c3ccccc3)nc(SCC(=O)Nc3nccs3)c2C#N)cc1	-11	15	0	-28	18	·	·
Cc1cccc(C(=O)NC(=S)Nc2ccc(Cc3ccncc3)cc2)c1	30	48*	-3	46*	10	31*	34*
Cc1nc([N+](=O)[O-])c(Br)n1CC(=O)c1ccc(Br)cc1	40	48*	-5	40	·	35*	40*
CN(C)C1(CN=Cc2cc(Cl)cc([N+](=O)[O-])c2O)CCCCC1	36	25	-1	25	3	·	·
CCOC(=O)c1sc(NC(=O)CCN2CCCCCC2)c(C(=O)OCC)c1C	10	61*	7	44*	-2	51*	43*
COc1cc(NC(=O)CN2C(=O)NC(CC(C)C)C2=O)cc(OC)c1OC (configuration not stated)	11	3	-1	10	-4	·	·
Cc1cc2nc(-c3ccc[nH]c3=O)n(Cc3ccc(F)cc3)c2cc1C	23	20	-5	3	17	·	·
CC(C)c1ccc(NS(=O)(=O)c2ccc(Cl)nc2)cc1	22	4	-1	17	-13	·	·
C/C(=N\NC(=S)NCC(C)(C)C)c1cc(F)cc(F)c1O	50	42*	-5	44*	3	41*	60*
O=C(CN1CCOCC1)N/N=C/c1c(O)ccc2ccccc12	49	46*	2	22	-13	5	·
SMILES	tim23-1 inh	tim10-1 inh	V-ATPase pHluor	TIM10 inh	PfHsp90 yeast 2	tim10-1 conf	tim10 confirm
CN1C(=O)C(O)(CC(=O)c2cccc(-n3cccc3)c2)c2ccccc21 (configuration not stated)	30	51*	-4	46*	14	38*	29
O=C1NC(=O)c2cc(Br)cc3cccc1c23	-8	-11	-1	-12	-53	·	·
CCN1C(=O)/C(=C\c2nc3ccccc3c(=O)n2-c2ccccc2)c2ccccc21	50	42*	-1	43*	5	33*	18
O=C(Nc1ccc(F)c(Cl)c1)C1CCCC1	33	6	-2	2	·	·	·
Cc1ccc(-c2onc3ccc(C4OCCO4)cc23)cc1	29	0	1	18	6	·	·
CC(=O)NC(c1ccc(C)cc1)c1cc([N+](=O)[O-])c2cccnc2c1O (configuration not stated)	-13	37	-1	25	-17	·	·
COc1ccccc1NC(=O)c1ccc(Br)o1	12	8	-6	-10	1	·	·
COc1cc(NC(=O)CNc2cccc(S(=O)(=O)N3CCOCC3)c2)cc(OC)c1	-3	-10	-1	-6	2	·	·
CC1=C(c2ccccc2)C(O)(c2ccccc2)C(C)C1=O (configuration not stated)	·	·	2	·	18	·	·
O=C(Cn1c2ccc(F)cc2c2nc3n(c(=O)c21)CCS3)Nc1ccccc1F	17	51*	·	52*	·	44*	42*
COc1ccc(-c2nnc(N3CCOCC3)c3ccccc23)cc1	3	-6	-5	-1	11	·	·
CCOc1ccccc1N1CCN(C(=S)NCc2ccco2)CC1	26	17	-1	10	15	·	·
O=C(C=CC(=O)OC1CCCCC1)OC1CCCCC1	·	·	7	·	·	·	·
CC(=O)OCCCNc1cc(Sc2nc3ccccc3s2)c2nonc2c1[N+](=O)[O-]	44	91*	2	85*	-8	91*	1
O=C(c1ccc(F)c(S(=O)(=O)N2CCOCC2)c1)N1CCN(c2ncccn2)CC1	18	13	-7	8	-16	·	·
COc1ccc2c(c1)S/C(=C\C(=O)c1ccncc1)N2C	41	54*	0	82*	75	73*	85*
O=C(COC(=O)COc1ccc(Cl)cc1)NC1CCCCCC1	3	-20	-1	-3	·	·	·
Cc1ccc(O)c(C(=O)/C=C/c2ccc3c(c2)OCCO3)c1	41	55*	1	59*	15	54*	50*
CCOC(=O)CSCC(=O)N1N=C(c2cccs2)CC1c1ccc(F)cc1 (configuration not stated)	42	47*	0	41*	-15	34*	-11
O=C(NC(=S)NCc1ccco1)c1ccccc1[N+](=O)[O-]	16	0	-1	-13	20	·	·
O=C(N/N=C/c1ccc(OCc2ccccc2)cc1)c1ccco1	21	-7	1	-3	-5	·	·
